Experimental findings from ChEMBL document CHEMBL1961873, “Compounds: GSK PKIS; Assays: Nanosyn kinase panel” (2012) are described below.

The target in assay [1] is Protein kinase C gamma type (Homo sapiens) (UniProt P05129). The settings on record: at 1 µM.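 Note: each value is an averaged percent inhibition of the enzyme.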
The target in assay [2] is T1, Protein kinase C iota type (Homo sapiens) (UniProt P41743).
T1 sequence (whole entry): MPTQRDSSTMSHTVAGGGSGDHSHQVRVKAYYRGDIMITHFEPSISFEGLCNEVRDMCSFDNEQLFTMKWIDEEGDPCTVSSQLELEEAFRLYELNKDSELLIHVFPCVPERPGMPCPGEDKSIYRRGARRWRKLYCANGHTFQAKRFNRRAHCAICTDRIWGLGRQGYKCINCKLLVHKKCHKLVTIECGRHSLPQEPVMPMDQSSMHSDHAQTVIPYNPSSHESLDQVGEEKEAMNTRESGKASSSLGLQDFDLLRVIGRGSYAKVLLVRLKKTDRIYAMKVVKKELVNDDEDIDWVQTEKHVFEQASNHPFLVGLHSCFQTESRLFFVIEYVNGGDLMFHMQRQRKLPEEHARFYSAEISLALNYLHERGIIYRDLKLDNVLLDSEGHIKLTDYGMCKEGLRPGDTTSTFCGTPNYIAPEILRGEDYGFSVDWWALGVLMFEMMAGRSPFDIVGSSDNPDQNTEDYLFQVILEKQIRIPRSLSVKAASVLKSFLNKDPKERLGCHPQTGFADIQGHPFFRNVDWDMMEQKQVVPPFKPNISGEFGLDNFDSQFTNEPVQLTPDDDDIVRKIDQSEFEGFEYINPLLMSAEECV
The settings on record: at 0.1 µM.

In assay [3] the target is T1, Protein kinase C iota type (Homo sapiens). The settings on record: at 1 µM.
The target of assay [4] is Protein kinase C theta type (Homo sapiens) (UniProt Q04759). The settings on record: at 0.1 µM.
The target is the same in assay [5]. The settings on record: at 1 µM.
Assay [6] concerns the target Protein kinase C beta type (Homo sapiens) (UniProt P05771). The settings on record: at 0.1 µM.
The target is the same in assay [7]. The settings on record: at 1 µM.
The target in assay [8] is T2, Serine/threonine-protein kinase D1 (Homo sapiens) (UniProt Q15139).
T2 sequence (whole entry): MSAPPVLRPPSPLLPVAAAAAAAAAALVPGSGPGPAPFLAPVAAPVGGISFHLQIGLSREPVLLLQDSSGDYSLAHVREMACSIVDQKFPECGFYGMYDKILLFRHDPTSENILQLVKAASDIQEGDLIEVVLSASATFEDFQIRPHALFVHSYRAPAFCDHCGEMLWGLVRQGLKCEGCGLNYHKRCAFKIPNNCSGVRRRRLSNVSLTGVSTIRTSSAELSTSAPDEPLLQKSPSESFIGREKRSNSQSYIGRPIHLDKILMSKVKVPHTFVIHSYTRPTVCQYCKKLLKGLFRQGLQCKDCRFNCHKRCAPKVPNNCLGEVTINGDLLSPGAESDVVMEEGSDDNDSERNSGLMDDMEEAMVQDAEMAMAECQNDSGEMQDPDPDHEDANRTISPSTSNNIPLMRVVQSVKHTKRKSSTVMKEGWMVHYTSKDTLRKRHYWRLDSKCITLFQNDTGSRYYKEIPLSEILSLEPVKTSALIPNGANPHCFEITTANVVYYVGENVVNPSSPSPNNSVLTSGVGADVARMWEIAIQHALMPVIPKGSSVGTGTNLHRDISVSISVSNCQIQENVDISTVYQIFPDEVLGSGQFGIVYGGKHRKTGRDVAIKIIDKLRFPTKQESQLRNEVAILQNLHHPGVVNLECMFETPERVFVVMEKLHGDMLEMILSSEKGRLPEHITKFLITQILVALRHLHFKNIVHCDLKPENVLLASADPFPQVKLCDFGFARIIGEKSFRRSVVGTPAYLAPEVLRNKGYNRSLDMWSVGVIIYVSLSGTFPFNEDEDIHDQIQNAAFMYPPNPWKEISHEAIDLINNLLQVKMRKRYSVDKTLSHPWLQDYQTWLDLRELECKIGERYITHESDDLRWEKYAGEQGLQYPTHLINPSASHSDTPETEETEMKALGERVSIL
The settings on record: at 0.1 µM.

Assay [9] concerns the target T2, Serine/threonine-protein kinase D1 (Homo sapiens). The settings on record: at 1 µM.
Assay [10] deals with T3, Serine/threonine-protein kinase D2 (Homo sapiens) (UniProt Q9BZL6).
T3 sequence (whole entry): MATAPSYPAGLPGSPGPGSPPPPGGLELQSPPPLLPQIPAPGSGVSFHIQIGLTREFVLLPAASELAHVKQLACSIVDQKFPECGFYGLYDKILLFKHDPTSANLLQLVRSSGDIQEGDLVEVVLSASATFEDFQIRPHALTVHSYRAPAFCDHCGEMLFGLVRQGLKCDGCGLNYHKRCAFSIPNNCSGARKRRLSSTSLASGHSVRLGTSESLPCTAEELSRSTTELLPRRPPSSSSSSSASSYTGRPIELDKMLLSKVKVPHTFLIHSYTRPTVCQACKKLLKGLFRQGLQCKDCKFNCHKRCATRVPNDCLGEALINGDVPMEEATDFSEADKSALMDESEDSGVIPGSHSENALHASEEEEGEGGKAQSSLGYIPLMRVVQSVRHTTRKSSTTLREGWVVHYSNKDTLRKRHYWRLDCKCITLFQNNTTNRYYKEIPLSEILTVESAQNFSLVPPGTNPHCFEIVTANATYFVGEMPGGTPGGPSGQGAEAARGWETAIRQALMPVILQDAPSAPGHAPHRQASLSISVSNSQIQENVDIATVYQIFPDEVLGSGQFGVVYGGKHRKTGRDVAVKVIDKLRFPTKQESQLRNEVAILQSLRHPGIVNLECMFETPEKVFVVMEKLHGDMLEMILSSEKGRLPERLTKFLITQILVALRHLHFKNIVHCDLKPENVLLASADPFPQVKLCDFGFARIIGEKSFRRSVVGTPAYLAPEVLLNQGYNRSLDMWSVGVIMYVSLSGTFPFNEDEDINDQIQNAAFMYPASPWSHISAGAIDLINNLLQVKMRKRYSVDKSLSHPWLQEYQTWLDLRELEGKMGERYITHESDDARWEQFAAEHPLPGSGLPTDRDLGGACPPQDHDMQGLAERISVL
The settings on record: at 0.1 µM.

The target of assay [11] is T3, Serine/threonine-protein kinase D2 (Homo sapiens). The settings on record: at 1 µM.
For assay [12], the target named is T4, Serine/threonine-protein kinase D3 (Homo sapiens) (UniProt O94806).
T4 sequence (whole entry): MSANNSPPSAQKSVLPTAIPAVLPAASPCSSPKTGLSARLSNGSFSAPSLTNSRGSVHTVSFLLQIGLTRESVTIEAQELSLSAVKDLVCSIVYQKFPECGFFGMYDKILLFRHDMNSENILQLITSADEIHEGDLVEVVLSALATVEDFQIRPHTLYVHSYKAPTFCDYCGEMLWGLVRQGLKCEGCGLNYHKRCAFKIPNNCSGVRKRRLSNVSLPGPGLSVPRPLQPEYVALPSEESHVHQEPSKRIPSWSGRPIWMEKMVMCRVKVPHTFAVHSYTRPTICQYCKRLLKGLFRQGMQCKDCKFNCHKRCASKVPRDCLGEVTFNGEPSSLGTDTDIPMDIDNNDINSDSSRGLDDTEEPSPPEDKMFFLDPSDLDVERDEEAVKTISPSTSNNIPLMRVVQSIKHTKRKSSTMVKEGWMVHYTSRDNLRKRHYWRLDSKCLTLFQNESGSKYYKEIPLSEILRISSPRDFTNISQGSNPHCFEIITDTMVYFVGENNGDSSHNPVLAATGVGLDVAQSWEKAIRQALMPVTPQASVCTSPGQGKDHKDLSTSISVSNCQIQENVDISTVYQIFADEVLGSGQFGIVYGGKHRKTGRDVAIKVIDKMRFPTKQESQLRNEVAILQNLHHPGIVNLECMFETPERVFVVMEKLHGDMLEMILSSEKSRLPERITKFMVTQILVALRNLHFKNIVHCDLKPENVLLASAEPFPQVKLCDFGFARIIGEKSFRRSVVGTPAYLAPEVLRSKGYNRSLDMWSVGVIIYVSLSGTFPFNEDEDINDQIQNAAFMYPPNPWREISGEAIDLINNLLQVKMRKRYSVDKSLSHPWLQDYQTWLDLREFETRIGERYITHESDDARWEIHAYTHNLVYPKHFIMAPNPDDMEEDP
The settings on record: at 0.1 µM.

The target of assay [13] is T4, Serine/threonine-protein kinase D3 (Homo sapiens). The settings on record: at 1 µM.
The target of assay [14] is T5, cGMP-dependent protein kinase 1 (Homo sapiens) (UniProt Q13976).
T5 sequence (whole entry): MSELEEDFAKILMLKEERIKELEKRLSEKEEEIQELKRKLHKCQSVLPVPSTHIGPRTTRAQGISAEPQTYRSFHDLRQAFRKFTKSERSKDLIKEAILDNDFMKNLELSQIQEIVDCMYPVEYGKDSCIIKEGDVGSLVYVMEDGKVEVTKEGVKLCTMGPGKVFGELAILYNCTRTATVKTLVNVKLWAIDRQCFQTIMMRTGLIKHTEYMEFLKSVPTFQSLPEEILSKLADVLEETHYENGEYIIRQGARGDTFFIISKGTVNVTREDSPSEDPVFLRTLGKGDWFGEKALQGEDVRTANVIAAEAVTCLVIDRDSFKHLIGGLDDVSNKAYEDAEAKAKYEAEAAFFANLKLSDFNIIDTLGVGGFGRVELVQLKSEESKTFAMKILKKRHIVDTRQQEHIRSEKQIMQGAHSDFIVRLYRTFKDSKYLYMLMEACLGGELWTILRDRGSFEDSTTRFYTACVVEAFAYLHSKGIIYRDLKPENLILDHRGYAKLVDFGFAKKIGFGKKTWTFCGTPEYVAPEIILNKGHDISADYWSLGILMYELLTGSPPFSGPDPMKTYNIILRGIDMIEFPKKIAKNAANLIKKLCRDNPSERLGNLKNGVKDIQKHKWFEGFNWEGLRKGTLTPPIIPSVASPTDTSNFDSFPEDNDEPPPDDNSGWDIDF
The settings on record: at 0.1 µM.

The target in assay [15] is T5, cGMP-dependent protein kinase 1 (Homo sapiens). The settings on record: at 1 µM.
For assay [16], the target named is T6, cGMP-dependent protein kinase 2 (Homo sapiens) (UniProt Q13237).
T6 sequence (whole entry): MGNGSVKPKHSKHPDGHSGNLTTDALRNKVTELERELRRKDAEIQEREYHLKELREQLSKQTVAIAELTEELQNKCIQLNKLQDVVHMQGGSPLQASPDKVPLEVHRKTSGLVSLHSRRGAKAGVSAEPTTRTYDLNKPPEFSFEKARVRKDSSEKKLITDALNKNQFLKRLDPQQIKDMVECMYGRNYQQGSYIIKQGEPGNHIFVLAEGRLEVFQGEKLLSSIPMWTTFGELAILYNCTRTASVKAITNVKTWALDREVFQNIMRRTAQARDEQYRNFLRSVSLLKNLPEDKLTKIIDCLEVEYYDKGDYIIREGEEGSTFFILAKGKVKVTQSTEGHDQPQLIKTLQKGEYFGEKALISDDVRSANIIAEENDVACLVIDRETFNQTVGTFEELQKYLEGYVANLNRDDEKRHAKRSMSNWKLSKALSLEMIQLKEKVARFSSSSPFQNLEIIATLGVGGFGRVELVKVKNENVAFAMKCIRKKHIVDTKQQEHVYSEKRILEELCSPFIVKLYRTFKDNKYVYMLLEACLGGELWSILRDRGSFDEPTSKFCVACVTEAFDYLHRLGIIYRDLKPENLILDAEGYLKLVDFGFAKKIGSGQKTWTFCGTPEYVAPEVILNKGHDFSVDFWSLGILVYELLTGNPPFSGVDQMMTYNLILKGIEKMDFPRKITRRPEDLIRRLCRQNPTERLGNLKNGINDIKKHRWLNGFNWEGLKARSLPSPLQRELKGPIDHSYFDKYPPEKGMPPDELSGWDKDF
The settings on record: at 0.1 µM.

Assay [17] deals with T6, cGMP-dependent protein kinase 2 (Homo sapiens). The settings on record: at 1 µM.
Assay [18] addresses T7, cAMP-dependent protein kinase catalytic subunit PRKX (Homo sapiens) (UniProt P51817).
T7 sequence (whole entry): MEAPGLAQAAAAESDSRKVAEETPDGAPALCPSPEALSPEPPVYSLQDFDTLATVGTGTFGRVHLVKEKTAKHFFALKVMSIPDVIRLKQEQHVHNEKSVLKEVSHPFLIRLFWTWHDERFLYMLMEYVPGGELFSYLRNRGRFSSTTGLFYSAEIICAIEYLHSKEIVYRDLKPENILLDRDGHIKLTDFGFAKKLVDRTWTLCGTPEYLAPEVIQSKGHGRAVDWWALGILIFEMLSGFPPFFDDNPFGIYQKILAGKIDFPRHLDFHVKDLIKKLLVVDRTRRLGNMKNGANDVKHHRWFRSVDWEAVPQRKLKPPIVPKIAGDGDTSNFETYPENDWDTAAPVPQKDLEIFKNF
The settings on record: at 0.1 µM.

The target in assay [19] is T7, cAMP-dependent protein kinase catalytic subunit PRKX (Homo sapiens). The settings on record: at 1 µM.
The target in assay [20] is Rho-associated protein kinase 1 (Homo sapiens) (UniProt Q13464). The settings on record: at 0.1 µM.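 Note: values are mean percent inhibition of ROCK1.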
Sequence of Rho-associated protein kinase 1 (Homo sapiens) (Q13464 2-1354 limits assumed): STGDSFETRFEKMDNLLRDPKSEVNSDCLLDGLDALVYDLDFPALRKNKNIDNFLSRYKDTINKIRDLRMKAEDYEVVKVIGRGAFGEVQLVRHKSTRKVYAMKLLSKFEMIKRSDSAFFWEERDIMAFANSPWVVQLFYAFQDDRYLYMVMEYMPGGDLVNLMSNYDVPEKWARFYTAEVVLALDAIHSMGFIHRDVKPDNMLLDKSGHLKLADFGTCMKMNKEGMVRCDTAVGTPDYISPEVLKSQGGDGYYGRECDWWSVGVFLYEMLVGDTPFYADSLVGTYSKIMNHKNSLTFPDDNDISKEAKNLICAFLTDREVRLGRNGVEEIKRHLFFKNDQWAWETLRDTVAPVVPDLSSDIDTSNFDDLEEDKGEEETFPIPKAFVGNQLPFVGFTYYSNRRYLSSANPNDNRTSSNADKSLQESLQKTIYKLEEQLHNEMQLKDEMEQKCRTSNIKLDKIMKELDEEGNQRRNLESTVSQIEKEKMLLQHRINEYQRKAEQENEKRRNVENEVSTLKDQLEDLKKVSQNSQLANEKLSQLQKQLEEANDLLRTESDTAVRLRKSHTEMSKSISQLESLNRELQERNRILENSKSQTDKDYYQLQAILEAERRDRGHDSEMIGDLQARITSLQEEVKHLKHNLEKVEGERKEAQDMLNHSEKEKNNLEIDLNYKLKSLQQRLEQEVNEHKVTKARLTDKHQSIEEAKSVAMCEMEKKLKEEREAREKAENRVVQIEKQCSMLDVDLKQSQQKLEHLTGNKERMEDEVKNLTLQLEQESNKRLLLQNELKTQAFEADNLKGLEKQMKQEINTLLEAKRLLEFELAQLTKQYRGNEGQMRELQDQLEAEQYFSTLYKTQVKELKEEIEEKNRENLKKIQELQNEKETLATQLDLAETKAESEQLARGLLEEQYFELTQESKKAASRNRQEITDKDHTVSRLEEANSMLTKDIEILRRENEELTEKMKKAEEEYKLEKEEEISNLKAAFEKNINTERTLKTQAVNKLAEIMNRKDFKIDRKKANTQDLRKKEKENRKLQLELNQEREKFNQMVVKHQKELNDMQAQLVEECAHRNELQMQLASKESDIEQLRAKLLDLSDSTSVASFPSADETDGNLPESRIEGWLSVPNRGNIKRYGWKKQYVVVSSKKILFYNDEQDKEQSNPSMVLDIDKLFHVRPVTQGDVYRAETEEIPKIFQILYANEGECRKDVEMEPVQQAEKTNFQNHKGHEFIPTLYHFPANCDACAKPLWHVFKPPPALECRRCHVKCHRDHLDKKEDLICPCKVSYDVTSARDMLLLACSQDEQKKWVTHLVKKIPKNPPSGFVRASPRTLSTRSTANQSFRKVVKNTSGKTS

Sequence of Protein kinase C beta type (Homo sapiens) (P05771 2-671 limits assumed): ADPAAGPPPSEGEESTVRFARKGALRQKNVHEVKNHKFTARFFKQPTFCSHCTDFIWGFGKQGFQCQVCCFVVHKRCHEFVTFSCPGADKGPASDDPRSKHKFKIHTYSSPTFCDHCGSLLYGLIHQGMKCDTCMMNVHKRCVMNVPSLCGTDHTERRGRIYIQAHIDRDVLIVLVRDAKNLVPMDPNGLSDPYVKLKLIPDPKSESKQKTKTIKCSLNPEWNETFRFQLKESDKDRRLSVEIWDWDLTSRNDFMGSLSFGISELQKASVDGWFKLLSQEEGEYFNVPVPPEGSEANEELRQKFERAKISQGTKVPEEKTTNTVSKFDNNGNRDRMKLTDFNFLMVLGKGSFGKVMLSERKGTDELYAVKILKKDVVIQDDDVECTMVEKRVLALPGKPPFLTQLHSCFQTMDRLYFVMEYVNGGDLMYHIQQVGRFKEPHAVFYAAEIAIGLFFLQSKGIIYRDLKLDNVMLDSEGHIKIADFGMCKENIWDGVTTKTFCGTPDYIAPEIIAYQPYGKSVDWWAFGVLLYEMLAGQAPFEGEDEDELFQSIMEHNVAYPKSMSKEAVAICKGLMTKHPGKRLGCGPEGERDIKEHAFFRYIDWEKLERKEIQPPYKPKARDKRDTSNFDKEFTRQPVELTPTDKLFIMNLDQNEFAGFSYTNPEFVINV
Sequence of Protein kinase C theta type (Homo sapiens) (Q04759 whole entry, looked up): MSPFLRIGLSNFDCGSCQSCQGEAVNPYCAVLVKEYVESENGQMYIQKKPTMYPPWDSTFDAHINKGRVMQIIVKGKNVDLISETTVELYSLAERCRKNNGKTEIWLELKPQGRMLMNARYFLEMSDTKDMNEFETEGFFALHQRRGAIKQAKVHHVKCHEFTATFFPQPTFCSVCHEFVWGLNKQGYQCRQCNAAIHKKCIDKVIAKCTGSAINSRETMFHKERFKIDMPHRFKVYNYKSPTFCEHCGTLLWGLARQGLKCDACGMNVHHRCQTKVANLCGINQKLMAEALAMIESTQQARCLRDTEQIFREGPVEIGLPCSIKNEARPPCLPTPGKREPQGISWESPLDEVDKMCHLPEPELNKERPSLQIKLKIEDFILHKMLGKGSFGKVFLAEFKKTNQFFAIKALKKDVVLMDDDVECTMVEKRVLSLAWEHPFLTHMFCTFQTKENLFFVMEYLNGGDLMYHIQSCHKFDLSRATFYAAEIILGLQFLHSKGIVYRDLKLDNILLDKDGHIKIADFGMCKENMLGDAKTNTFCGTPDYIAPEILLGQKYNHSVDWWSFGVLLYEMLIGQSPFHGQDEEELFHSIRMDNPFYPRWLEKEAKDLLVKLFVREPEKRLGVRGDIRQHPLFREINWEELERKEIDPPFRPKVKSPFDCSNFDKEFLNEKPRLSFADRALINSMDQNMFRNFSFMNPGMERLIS

Turning to `Cc1ccc(C(=O)NC2CCC2)cc1-c1ccc(C(=O)NCC2CC2)cc1`, the inhibition (commonly the change of the read-out against control, counted positive when it falls) in assay [1] is 0.94%; in assay [2], 2.17%; in [3] it was 2.33%; in assay [4], 0.68%; in assay [5], -0.42%; in [6], 0.24%. Also, the inhibition worked out at 0.53% in assay [7]; 2.65% in assay [8]; 3.61% in assay [9]; 2.36% in assay [10]; 2.79% in assay [11]; 2.86% in assay [12]. In addition, the inhibition in assay [13] amounted to 2.6%; in assay [14], 3.87%; in assay [15], 3.84%; in [16], 1.07%; in assay [17], 3.54%; in [18], 1.55%. Moreover, the values for the inhibition in assay [19] and in assay [20] were -0.61% and 1.21%, respectively.
